The whole screen tested about 5,500 compounds, of which about 2,000 (36%) were called active. About 18% were inconclusive and are not listed. No stated cut-off is given here; in the data, active means normalized growth mostly below about 0.91 (no sharp cut-off); inconclusive means no clear call, values can overlap the other calls; inactive means mostly above about 0.92. The list shows a part of the results.
Test: chemical genetic growth profiling, strain panel (AID 1159580);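 further: tested at 20 µM; growth read once vehicle control cultures reached saturation at 30 °C; 1 = growth at the plate median or of vehicle wells; lower values mean less growth of the strain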
Settings: growth OD

Measured: normalized growth

N#CC(O[C@@H]1O[C@H](CO[C@@H]2O[C@H](CO)[C@@H](O)[C@H](O)[C@H]2O)[C@@H](O)[C@H](O)[C@H]1O)c1ccccc1 (some centres not stated)
inactive: S. cerevisiae deletion strains, locus YJR043C, strain POL32, active compounds read low 1.01 | S. cerevisiae deletion strains, locus YJR066W, strain TOR1, active compounds read low 0.921 | S. cerevisiae deletion strains, locus YJR075W, strain HOC1, active compounds read low 0.999 | S. cerevisiae deletion strains, locus YKL009W, strain mrt4, active compounds read low 0.99 | S. cerevisiae deletion strains, locus YKL068W, active compounds read low 0.991 | S. cerevisiae deletion strains, locus YKL085W, strain MDH1 (second series), active compounds read low 0.987 | S. cerevisiae deletion strains, locus YKL085W, strain MDH1, active compounds read low 0.987 | S. cerevisiae deletion strains, locus YKL160W, strain elf1, active compounds read low 0.983 | S. cerevisiae deletion strains, locus YKR001C, strain vps1, active compounds read low 0.988 | S. cerevisiae deletion strains, locus YKR026C, strain gcn3, active compounds read low 0.977 | S. cerevisiae deletion strains, locus YKR091W, strain srl3, active compounds read low 0.979 | S. cerevisiae deletion strains, locus YLL001W, strain dnm1, active compounds read low 0.984 | S. cerevisiae deletion strains, locus YLL026W, active compounds read low 0.981 | S. cerevisiae deletion strains, locus YLL041C, strain sdh2, active compounds read low 0.991 | S. cerevisiae deletion strains, locus YLR027C, strain aat2, active compounds read low 0.987 | S. cerevisiae deletion strains, locus YLR039C, strain RIC1, active compounds read low 1.01 | S. cerevisiae deletion strains, locus YLR058C, strain SHM2, active compounds read low 1.01 | S. cerevisiae deletion strains, locus YLR102C, strain apc9, active compounds read low 0.983 | S. cerevisiae deletion strains, locus YLR113W, strain HOG1, active compounds read low 1.03 | S. cerevisiae deletion strains, locus YLR221C, strain rsa3, active compounds read low 0.976 | S. cerevisiae deletion strains, locus YLR258W, strain gsy2, active compounds read low 0.982 | S. cerevisiae deletion strains, locus YLR262C, strain YPT6 (second series), active compounds read low 0.991 | S. cerevisiae deletion strains, locus YLR262C, strain YPT6, active compounds read low 1.04 | S. cerevisiae deletion strains, locus YLR268W, strain sec22, active compounds read low 0.972 | S. cerevisiae deletion strains, locus YLR320W, strain mms22, active compounds read low 0.968 | S. cerevisiae deletion strains, locus YLR330W, strain CHS5, active compounds read low 1.01 | S. cerevisiae deletion strains, locus YLR342W, strain FKS1 (second series), active compounds read low 1.03 | S. cerevisiae deletion strains, locus YLR342W, strain FKS1, active compounds read low 0.967 | S. cerevisiae deletion strains, locus YLR357W, strain rsc2, active compounds read low 0.948 | S. cerevisiae deletion strains, locus YLR370C, strain arc18, active compounds read low 0.991 | S. cerevisiae deletion strains, locus YLR371W, strain rom2, active compounds read low 1.01 | S. cerevisiae deletion strains, locus YLR384C, strain iki3, active compounds read low 0.96 | S. cerevisiae deletion strains, locus YLR418C, strain cdc73, active compounds read low 1.02 | S. cerevisiae deletion strains, locus YML016C, strain PPZ1, active compounds read low 0.986 | S. cerevisiae deletion strains, locus YML032C, strain rad52, active compounds read low 1.01 | S. cerevisiae deletion strains, locus YML120C, strain ndi1, active compounds read low 0.991 | S. cerevisiae deletion strains, locus YML124C, strain tub3, active compounds read low 0.999 | S. cerevisiae deletion strains, locus YMR058W, strain fet3, active compounds read low 0.989 | S. cerevisiae deletion strains, locus YMR078C, strain ctf18, active compounds read low 1 | S. cerevisiae deletion strains, locus YMR125W, strain sto1, active compounds read low 0.965 | S. cerevisiae deletion strains, locus YMR129W, active compounds read low 0.985 | S. cerevisiae deletion strains, locus YMR205C, strain PFK2, active compounds read low 0.985 | S. cerevisiae deletion strains, locus YMR223W, strain ubp8, active compounds read low 1.01 | S. cerevisiae deletion strains, locus YMR231W, strain pep5, active compounds read low 0.964 | S. cerevisiae deletion strains, locus YMR307W, strain GAS1, active compounds read low 1.01 | S. cerevisiae deletion strains, locus YNL067W, strain RPL9B, active compounds read low 1.03 | S. cerevisiae deletion strains, locus YNL071W, strain lat1, active compounds read low 0.98 | S. cerevisiae deletion strains, locus YNL183C, strain NPR1, active compounds read low 0.976 | S. cerevisiae deletion strains, locus YNL209W, strain ssb2, active compounds read low 0.984 | S. cerevisiae deletion strains, locus YNL233W, strain BNI4, active compounds read low 1.04 | S. cerevisiae deletion strains, locus YNL248C, strain rpa49, active compounds read low 0.983 | S. cerevisiae deletion strains, locus YNL250W, strain rad50, active compounds read low 0.969 | S. cerevisiae deletion strains, locus YNL271C, strain bni1, active compounds read low 0.986 | S. cerevisiae deletion strains, locus YNL298W, strain CLA4, active compounds read low 0.996 | S. cerevisiae deletion strains, locus YNL307C, strain MCK1, active compounds read low 0.991 | S. cerevisiae deletion strains, locus YNL322C, strain KRE1 (second series), active compounds read low 0.977 | S. cerevisiae deletion strains, locus YNR049C, strain mso1, active compounds read low 0.984 | S. cerevisiae deletion strains, locus YNR052C, strain pop2, active compounds read low 0.989 | S. cerevisiae deletion strains, locus YOL006C, strain TOP1, active compounds read low 1.05 | S. cerevisiae deletion strains, locus YOL012C, strain htz1 1.19 | S. cerevisiae deletion strains, locus YOL147C, strain pex11, active compounds read low 0.989 | S. cerevisiae deletion strains, locus YOR001W, strain rrp6, active compounds read low 0.946 | S. cerevisiae deletion strains, locus YOR061W, strain CKA2, active compounds read low 0.993 | S. cerevisiae deletion strains, locus YOR069W, strain VPS5, active compounds read low 0.993 | S. cerevisiae deletion strains, locus YOR070C, strain gyp1, active compounds read low 0.967 | S. cerevisiae deletion strains, locus YOR080W, strain dia2, active compounds read low 0.966 | S. cerevisiae deletion strains, locus YOR083W, strain WHI5, active compounds read low 0.976 | S. cerevisiae deletion strains, locus YOR106W, strain vam3, active compounds read low 0.989 | S. cerevisiae deletion strains, locus YOR136W, strain idh2, active compounds read low 0.994 | S. cerevisiae deletion strains, locus YOR144C, strain elg1, active compounds read low 0.99 | S. cerevisiae deletion strains, locus YOR184W, strain ser1, active compounds read low 1.04 | S. cerevisiae deletion strains, locus YOR231W, strain MKK1, active compounds read low 0.974 | S. cerevisiae deletion strains, locus YOR265W, strain rbl2, active compounds read low 0.981 | S. cerevisiae deletion strains, locus YOR270C, strain vph1, active compounds read low 0.98 | S. cerevisiae deletion strains, locus YOR290C, strain snf2, active compounds read low 0.988 | S. cerevisiae deletion strains, locus YOR316C, strain cot1, active compounds read low 0.985 | S. cerevisiae deletion strains, locus YPL051W, strain arl3, active compounds read low 0.98 | S. cerevisiae deletion strains, locus YPL078C, strain atp4, active compounds read low 0.984 | S. cerevisiae deletion strains, locus YPL106C, strain sse1, active compounds read low 0.972 | S. cerevisiae deletion strains, locus YPL240C, strain hsp82, active compounds read low 0.985 | S. cerevisiae deletion strains, locus YPL256C, strain CLN2, active compounds read low 0.969 | S. cerevisiae deletion strains, locus YPR119W, strain clb2, active compounds read low 1.01 | S. cerevisiae deletion strains, locus YPR141C, strain kar3, active compounds read low 0.981 | S. cerevisiae deletion strains, locus YPR163C, strain tif3, active compounds read low 0.992 | S. cerevisiae deletion strains, locus YPR167C, strain met16, active compounds read low 0.973 | S. cerevisiae deletion strains, strain wtn01, active compounds read low 0.984 | S. cerevisiae strains, strain wild type, active compounds read low 1.02
